According to PubChem BioAssay (Tox21):
“And” between values parts separate entries of the source, which are not always exact repeats. Equal values may be shown once. Inconclusive results are not listed. The source made the active and inactive calls. Unless noted, the call rests on the fitted dose curve; in most records, active means well fitted curve in the direction sought with a large enough effect in the repeat runs; inconclusive means weak or mixed curves; inactive means no such curve, though single readings can be large; an effect the other way counts as inactive or inconclusive.

Columns and labels:
[1] = qHTS assay to identify small molecule agonists of the vitamin D receptor (VDR) signaling pathway - cell viability counter screen (AID 743224); further: nearly all actives have a fitted effect of over 50% in size; further: potency means the concentration at half of the fitted maximal effect
Method in brief: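 Compounds were pin-transferred onto VDR-bla cells plated 4 h earlier; following 16 h incubation at 37C, cell viability was quantified by CellTiter-Glo luminescence after 30 min at room temperature.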

[2] = qHTS assay to identify small molecule agonists of the NFkB signaling pathway - cell viability counter screen (AID 1159515; calls by dose curve; further: series mostly up to about 61 µM; nearly all actives have a fitted effect of over 55% in size)
Method in brief: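 Parallel cytotoxicity counter screen in ME-180 cells carrying an NFkB-response-element beta-lactamase reporter, 2,000 cells/well. Compound exposure lasted 5 hr at 37 C, 5% CO2. Cell viability was quantified by CellTiter-Glo luminescence.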

[3] = qHTS assay to identify small molecule agonists of the endoplasmic reticulum stress response signaling pathway (AID 1159516; active means well fitted activation curve with a large enough effect in the signal ratio in the repeat runs, not every such curve was filed as active; the % refers to the signal ratio; further: potency means the concentration at half of the fitted maximal effect)
Method in brief: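 Using a HeLa line with an ESRE-driven beta-lactamase gene, agonist activity was measured by FRET substrate fluorescence (460 and 530 nm emission) after cells were treated with compounds for 5 hr at 37 C and 5% CO2.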

[4] = qHTS assay to identify small molecule agonists of the endoplasmic reticulum stress response signaling pathway - cell viability counter screen (AID 1159517; calls by dose curve;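 further: HeLa cells carrying an ER stress response element beta-lactamase reporter; series mostly up to about 61 µM; nearly all actives have a fitted effect of over 50% in size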)
Method in brief: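 After overnight attachment, ESRE-bla HeLa cells were treated with Tox21 library compounds for 5 hr. CellTiter-Glo luminescence, read 30 min post-addition at room temperature, reported viability.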

[5] = qHTS assay to identify small molecule antagonists of the retinoid-related orphan receptor gamma (ROR-gamma) signaling pathway - cell viability counter screen (AID 1159520); further: nearly all actives have a fitted effect of over 50% in size; further: potency means the concentration at half of the fitted maximal effect
Method in brief: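 Cytotoxicity was read from cellular ATP (CellTiter-Glo luminescence) after 16 hr at 37 C with 1 uM doxycycline induction. The inducer was added 2 hr after compound transfer to Tet-on ROR gamma CHO cells.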

[6] = qHTS assay to identify small molecule agonists of the AP-1 signaling pathway - cell viability counter screen (AID 1159525; calls by dose curve; further: nearly all actives have a fitted effect of over 55% in size; further: potency means the concentration at half of the fitted maximal effect)
Method in brief: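 Intracellular ATP by Cell Titer Glo luminescence (30 min, RT) in the same ME-180 AP-1-bla wells after the 5 h compound exposure at 37 °C. Normalised to tetra n-octyl ammonium bromide and DMSO controls.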

[7] = qHTS assay to identify small molecule antagonists of the retinoid acid receptor (RAR) signaling pathway - cell viability counter screen (AID 1159551); further: nearly all actives have a fitted effect of over 35% in size; further: potency means the concentration at half of the fitted maximal effect
Method in brief: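 ATP-based viability, C3RL4 cells, 6 h at 37 C with 1 uM final retinol co-added after compound; luminescence read 30 min post CellTiter-Glo, RT.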

[8] = qHTS assay to identify small molecule antagonists of the estrogen related receptor (ERR) signaling pathway - cell viability counter screen (AID 1224818);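 further: series mostly up to about 46 µM; viability measured after 17.5 h of compound exposure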
Method in brief: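 Quantitative high-throughput viability counter screen in ERR cells. Compounds (DMSO) incubated 17.5 h at 37 C; read-out was CellTiter-Fluor fluorescence.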

[9] = target: Nuclear receptor ROR-gamma (Homo sapiens) (UniProt P51449); assay: qHTS assay to identify small molecule antagonists of the retinoid-related orphan receptor gamma (ROR-gamma) signaling pathway (AID 1159521; further: nearly all actives have a fitted effect of over 50% in size; further: potency means the concentration at half of the fitted maximal effect)
Method in brief: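 CHO cells expressing RORγ under a TET-on promoter, luciferase under RORE control. Dox 1 uM final, 16 h; compounds added 2 h prior. Luminescence decrease measured.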

[10] = qHTS assay to identify small molecule agonists of the AP-1 signaling pathway (AID 1159526; calls by dose curve)
[11] = target: Retinoic acid receptor RXR-alpha (Homo sapiens) (UniProt P19793); assay: qHTS assay to identify small molecule agonists of the RXR signaling pathway (AID 1159527; calls by dose curve; further: nearly all actives have a fitted effect of over 35% in size)
Method in brief: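 Beta-lactamase reporter assay, agonist format. Engineered HEK 293T line, charcoal-stripped FBS at 2%, overnight (16 hr) exposure, fluorescence at 460 and 530 nm after 405 nm excitation.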

[12] = qHTS assay to identify small molecule antagonists of the vitamin D receptor (VDR) signaling pathway - cell viability counter screen (AID 743225); further: nearly all actives have a fitted effect of over 50% in size
Method in brief: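 Luminescent cell viability (CellTiter-Glo) in VDR-bla HEK 293T cells after 16 h compound exposure at 37C in the presence of 3 nM final 1-alpha,25-dihydroxy vitamin D3.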

[13] = qHTS assay to identify small molecule agonists of the retinoic acid receptor (RAR) signaling pathway (AID 1159553); further: potency means the concentration at half of the fitted maximal effect
Method in brief: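 Quantitative high-throughput format: the Tox21 10K library was tested on C3RL4 RARE-luciferase cells for 6 hr at 37 C and 5% CO2, with luminescence measured after a 30 min room-temperature reagent step.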

[14] = qHTS assay to identify small molecule agonists of the RXR signaling pathway - cell viability counter screen (AID 1159529); further: nearly all actives have a fitted effect of over 50% in size; further: potency means the concentration at half of the fitted maximal effect
Method in brief: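 Same-well viability check after the LiveBLAzer FRET read: CellTiter-Glo added, luminescence measured after 30 min at room temperature. Reporter HEK 293T cells had been treated with compounds for 16 hr following a 5 hr preincubation.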

[15] = qHTS assay to identify small molecule antagonists of the retinoic acid receptor (RAR) signaling pathway (AID 1159552; further: nearly all actives have a fitted effect of over 50% in size; further: potency means the concentration at half of the fitted maximal effect)
Method in brief: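 Readout: luciferase luminescence, 30 min post-reagent at RT. Setup: C3RL4 RARE reporter cells, compounds plus retinol 1 uM final, 6 hr incubation at 37 C and 5% CO2.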

[16] = qHTS assay to identify small molecule agonists of the estrogen related receptor (ERR) signaling pathway (AID 1224820)
Method in brief: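 Luminescence readout (One-Glo, 30 min RT) from NTP-supplied ERR cell line exposed to compounds for 18 h at 37 C. Cells seeded 2,000 per well and pre-incubated 6 h before pin-tool compound transfer.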

[17] = system: estrogen-related receptor alpha (ERRalpha) with PGC-1alpha coactivator, human; assay: qHTS assay to identify small molecule antagonists of the estrogen related receptor signaling pathway with the pleiotropic PPARgamma coactivator (PGC) (AID 1224821; calls by dose curve)
Method in brief: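 PGC/ERR reporter cells; 6 h pre-incubation 37 C/5% CO2; pin-tool compound in DMSO, 18 h 37 C; One-Glo added, 30 min RT; luminescence read. qHTS antagonist mode.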

[18] = qHTS assay to identify small molecule antagonists of the estrogen related receptor signaling pathway with the pleiotropic PPARgamma coactivator (PGC) cell viability counter screen (AID 1224822; further: series mostly up to about 46 µM)
Method in brief: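 Cytotoxicity in the PGC/ERR cell line is assessed with CellTiter-Fluor, read as fluorescence intensity 30 min after reagent addition, following 17.5 h compound treatment at 37 C.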

[19] = qHTS assay to identify small molecule agonists of the estrogen related receptor signaling pathway with the pleiotropic PPARgamma coactivator (PGC) (AID 1224823)
Method in brief: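 Luminescence readout (One-Glo, 30 min RT) from PGC/ERR cell line treated 18 h at 37 C with pin-tool-delivered DMSO compound solutions; cells plated 6 h before dosing. Quantitative HTS format.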

[20] = qHTS assay to identify small molecule antagonists of the estrogen related receptor (ERR) signaling pathway (AID 1224819)
Method in brief: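 ERR reporter cell line (NTP) plated at 2,000 cells/well, settled 6 h at 37C/5% CO2, then exposed to LOPAC compounds for 18 h at 37C. One-Glo luciferase luminescence read after 30 min at room temperature.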

Measured: Potency

Sequence of Retinoic acid receptor RXR-alpha (Homo sapiens) (P19793 whole entry, looked up): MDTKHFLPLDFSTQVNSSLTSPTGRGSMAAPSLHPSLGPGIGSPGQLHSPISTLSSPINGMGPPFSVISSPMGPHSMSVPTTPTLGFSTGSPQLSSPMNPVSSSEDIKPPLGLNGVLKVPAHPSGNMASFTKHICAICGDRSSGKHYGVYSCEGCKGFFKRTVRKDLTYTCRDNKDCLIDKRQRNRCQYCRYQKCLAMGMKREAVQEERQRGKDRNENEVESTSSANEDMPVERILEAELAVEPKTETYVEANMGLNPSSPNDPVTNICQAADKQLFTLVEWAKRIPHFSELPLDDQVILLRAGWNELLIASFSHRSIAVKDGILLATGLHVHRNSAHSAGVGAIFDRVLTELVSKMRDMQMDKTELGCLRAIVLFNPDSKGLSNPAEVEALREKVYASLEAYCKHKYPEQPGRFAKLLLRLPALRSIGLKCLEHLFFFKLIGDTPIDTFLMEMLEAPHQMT

CNCCCN1c2ccccc2CCc2ccccc21
active: [1] 15 µM
inactive: [2] | [3] | [4] | [5] | [6] | [7] | [8]

COC(=O)C1=C(C)NC(COC(N)=O)=C(C(=O)OC(C)C)C1c1cccc(Cl)c1Cl (configuration not stated)
active: [3] 21.3 µM
inactive: [1] | [2] | [4] | [9] | [6] | [10] | [11] | [7]

CN1CCC(=C2c3ccccc3Sc3ccccc32)CC1
inactive: [1] | [12] | [3] | [4] | [5] | [6] | [7] | [13]
active: [9] 29.8 µM

CCCCCCCCCCCCCCOS(=O)(=O)O
active: [1] 43.6 µM | [6] 54.9 µM | [14] 21.9 µM
inactive: [2] | [3] | [4] | [5] | [7]

O=C(O)C1(C(=O)Nc2ccc(Cl)cc2Cl)CC1
inactive: [1] | [12] | [2] | [3] | [4] | [5] | [6] | [7] | [15]
active: [13] 6.11 µM

OCc1cc(C(O)CNCCCCCCOCCCCc2ccccc2)ccc1O (configuration not stated)
inactive: [1] | [2] | [3] | [4] | [5] | [6] | [7] | [15] | [13] | [16] | [17] | [18] | [19]

CN(C)c1ccc(CCO)cc1
inactive: [1] | [12] | [2] | [3] | [4] | [5] | [6] | [14] | [7] | [13]

C=CC(=O)OCCOCCOCCOCCOC(=O)C=C
active: [9] 12.3 µM and 8.56 µM | [15] 48.8 µM and 42.9 µM | [13] 19.4 µM and 17.1 µM
inactive: [2] | [3] | [4] | [6]

CC(C)Nc1ccc(NC(C)C)c2c1C(=O)c1ccccc1C2=O
active: [5] 28.4 µM | [9] 25.3 µM | [7] 25.3 µM
inactive: [1] | [12] | [3] | [4] | [6] | [13]

c1ccc(C(O[C@H]2CCCN(CCc3ccc4c(c3)OCO4)C2)c2ccccc2)cc1
inactive: [1] | [12] | [2] | [3] | [4] | [5] | [6] | [14] | [7]

OC(CN1CCC(Cc2ccc(F)cc2)CC1)c1ccc(Cl)cc1 (configuration not stated)
inactive: [2] | [3] | [4] | [5] | [6] | [14] | [7] | [15] | [8] | [18]

CCCCCC[C@@H](O)C/C=C\CCCCCCCC(=O)OC
inactive: [1] | [12] | [2] | [3] | [4] | [5] | [6] | [14] | [7] | [15]

Nc1ncn([C@H]2C[C@H](O)[C@@H](CO)O2)c(=O)n1
inactive: [1] | [12] | [2] | [3] | [4] | [5] | [6] | [14] | [7]

O=C(c1ccc(F)cc1)C1CCN(CCn2c(=S)[nH]c3ccccc3c2=O)CC1
inactive: [12] | [2] | [3] | [4] | [5] | [6] | [14] | [7] | [15]

COc1cc(C(=O)OCCCN2CCCN(CCCOC(=O)c3cc(OC)c(OC)c(OC)c3)CC2)cc(OC)c1OC
inactive: [1] | [2] | [3] | [4] | [9] | [6] | [10] | [14] | [7] | [20] | [16] | [17] | [19]
active: [15] 13.3 µM

CN(C)CCN(Cc1ccc(Cl)cc1)c1ccccn1
inactive: [12] | [2] | [3] | [4] | [5] | [6] | [7] | [15] | [13]

Cc1ccc(C(=O)Oc2ccc(C(O)CNC(C)(C)C)cc2OC(=O)c2ccc(C)cc2)cc1 (configuration not stated)
active: [5] 26.6 µM | [14] 19 µM
inactive: [1] | [2] | [3] | [4] | [6] | [13]

C[C@H](CCC(=O)O)[C@H]1CC[C@H]2[C@@H]3CC[C@@H]4C[C@H](O)CC[C@]4(C)[C@H]3C[C@H](O)[C@]12C
inactive: [2] | [3] | [4] | [5] | [6] | [7] | [15] | [13]

CCC(CC)Nc1ccc(C)c(C)c1
inactive: [12] | [3] | [4] | [5] | [9] | [6] | [7]

Cc1cc(N)c2cc(NC(=O)Nc3ccc4nc(C)cc(N)c4c3)ccc2n1
inactive: [2] | [3] | [4] | [5] | [14] | [7] | [15] | [13]

CCN(CC)c1ccc(C(=C2C=CC(=[N+](CC)CC)C=C2)c2cc(S(=O)(=O)O)ccc2S(=O)(=O)[O-])cc1
active: [5] 13.3 µM | [7] 15 µM | [15] 11.9 µM
inactive: [1] | [12] | [2] | [3] | [4] | [10] | [11]

OCCNCc1ccccc1
inactive: [1] | [12] | [2] | [3] | [4] | [9] | [6] | [10] | [11] | [14] | [7] | [15] | [13]

CC(C)CC(=O)C1C(=O)c2ccccc2C1=O
active: [9] 17.2 µM
inactive: [1] | [2] | [3] | [4] | [6] | [10] | [14] | [7] | [13]
